“And” between values parts separate entries of the source, which are not always exact repeats. Equal values may be shown once. Where a name gives a salt, the structure may show the parent alone.

Experiment in all cases: cell viability relative to vehicle control; higher = less cytotoxic
What all share (conditions): 10 µM

The subject of test [1] is K562. An outline of the steps: (§1)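 CRISPR-edited mutant clones and isogenic wild-type clones from four leukaemia lines were screened against Selleck bioactive, kinase and epigenetic probe libraries, with identity-inconsistent compounds excluded. Each compound was acoustically dispensed at a single 10 µM dose into 384-well plates holding 2000 cells in 50 µL medium per well. After 48 h the supernatant was removed and CellTiter-Glo luminescence was read. Viability was expressed as percent of the on-plate vehicle control and analysed in Genedata Screener.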

The test system of test [2] is MARIMO. The method, boiled down: as §1
The test system of test [3] is MOLM14. The method, boiled down: as §1
In test [4] the test system is OCI-AML2. The method, boiled down:
as §1

Regarding `CC[C@H]1OC(=O)C[C@@H](O)[C@H](C)[C@@H](O[C@@H]2O[C@H](C)[C@@H](O)[C@H](N(C)C)[C@H]2O)[C@@H](CCN2C[C@H](C)C[C@H](C)C2)C[C@@H](C)C(=O)/C=C/C(C)=C/[C@@H]1CO[C@@H]1O[C@H](C)[C@@H](O)[C@@H](OC)[C@H]1OC` [Tilmicosin phosphate], the cell viability (commonly a read-out of living cells in per cent, often relative to untreated cells) in test [1] (SRSF2 genotype: SRSF2 P95H/wt) came to 102%; in test [1] (SRSF2 genotype: SRSF2 wt/wt), 108%; in test [2] (SRSF2 genotype: SRSF2 P95H/wt), 98%; in test [2] (SRSF2 genotype: SRSF2 wt/wt), 103%; in test [3] (SRSF2 genotype: SRSF2 P95H/wt), 106%; in test [3] (SRSF2 genotype: SRSF2 wt/wt), 101%. Moreover, the cell viability turned out to be 108% in test [4] (SRSF2 genotype: P95H/wt) and 112% in test [4] (SRSF2 genotype: wt/wt).
Turning to `COCCCc1sc(-c2ccccc2)nc1C(=O)Nc1ccccc1-c1nc2cc(CN3CCCC3)cnc2s1`, the cell viability in test [1] (SRSF2 genotype: SRSF2 P95H/wt) is 75.7% and 55.8%; in test [1] (SRSF2 genotype: SRSF2 wt/wt), 76.6%; in test [2] (SRSF2 genotype: SRSF2 P95H/wt), 82.7%; in test [2] (SRSF2 genotype: SRSF2 wt/wt), 83.6%; in test [3] (SRSF2 genotype: SRSF2 P95H/wt), 76.7%; in test [3] (SRSF2 genotype: SRSF2 wt/wt), 92.5%. For the same compound, the values for the cell viability in test [4] (SRSF2 genotype: P95H/wt) and in test [4] (SRSF2 genotype: wt/wt) were 52.1% and 76.2%, respectively.
`CCOc1nc2cccc(C(=O)O)c2n1Cc1ccc(-c2ccccc2-c2nnn[nH]2)cc1` [Candesartan (Atacand)]: the cell viability was 91% and 88.3% in test [1] (SRSF2 genotype: SRSF2 P95H/wt); 89.3% in test [1] (SRSF2 genotype: SRSF2 wt/wt); 91.7% in test [2] (SRSF2 genotype: SRSF2 P95H/wt); 100% in test [2] (SRSF2 genotype: SRSF2 wt/wt); 94.7% in test [3] (SRSF2 genotype: SRSF2 P95H/wt); 93.5% in test [3] (SRSF2 genotype: SRSF2 wt/wt). In addition, the cell viability in test [4] (SRSF2 genotype: P95H/wt) is 83.1%; in test [4] (SRSF2 genotype: wt/wt), 87.3%.
On to `COC(=O)CCSCc1ccc(-c2onc(C)c2NC(=O)OC(C)c2ccccc2Cl)cc1` (stereo not given), for which the cell viability in test [1] (SRSF2 genotype: SRSF2 P95H/wt) is 94.7% and 94%; in test [1] (SRSF2 genotype: SRSF2 wt/wt) it was 94.3%; in test [2] (SRSF2 genotype: SRSF2 P95H/wt), 87.3%; in test [2] (SRSF2 genotype: SRSF2 wt/wt), 97.7%; in test [3] (SRSF2 genotype: SRSF2 P95H/wt) it was 90%; in test [3] (SRSF2 genotype: SRSF2 wt/wt) it was 94.7%. The cell viability in test [4] (SRSF2 genotype: P95H/wt) was determined as 82.3%; in test [4] (SRSF2 genotype: wt/wt), 100%.
Regarding `Cc1cccc(Nc2nc(N[C@@H]3CCCC[C@@H]3N)ncc2C(N)=O)c1`, the cell viability in test [1] (SRSF2 genotype: SRSF2 P95H/wt) was 50.9% and 56.3%; in test [1] (SRSF2 genotype: SRSF2 wt/wt) it was 63.7%; in test [2] (SRSF2 genotype: SRSF2 P95H/wt), 47.4%; in test [2] (SRSF2 genotype: SRSF2 wt/wt), 44.7%; in test [3] (SRSF2 genotype: SRSF2 P95H/wt) it was 22%; in test [3] (SRSF2 genotype: SRSF2 wt/wt) it was 20.7%. In addition, the figures for the cell viability in test [4] (SRSF2 genotype: P95H/wt) and in test [4] (SRSF2 genotype: wt/wt) were 4.23% and 14.4%, respectively.
As for `CNC(=O)[C@H](Cc1ccccc1)NC(=O)[C@H](CC(C)C)[C@H](CSc1cccs1)C(=O)NO` [Batimastat (BB-94)], the cell viability in test [1] (SRSF2 genotype: SRSF2 P95H/wt) was 91.3% and 94.3%; in test [1] (SRSF2 genotype: SRSF2 wt/wt) it was 75%; in test [2] (SRSF2 genotype: SRSF2 P95H/wt), 79%; in test [2] (SRSF2 genotype: SRSF2 wt/wt), 96.8%; in test [3] (SRSF2 genotype: SRSF2 P95H/wt) it was 89.4%; in test [3] (SRSF2 genotype: SRSF2 wt/wt), 98.5%. In addition, the cell viability is 115% in test [4] (SRSF2 genotype: P95H/wt) and 114% in test [4] (SRSF2 genotype: wt/wt).
With `CC(C)CC(NC(=O)C(Cc1ccccc1)CC(O)C(Cc1ccccc1)NC(=O)OC(C)(C)C)C(=O)NC(Cc1ccccc1)C(N)=O` (stereo not given), the cell viability in test [1] (SRSF2 genotype: SRSF2 P95H/wt) is 106% and 109%; in test [1] (SRSF2 genotype: SRSF2 wt/wt), 111%; in test [2] (SRSF2 genotype: SRSF2 P95H/wt) it was 106%; in test [2] (SRSF2 genotype: SRSF2 wt/wt) it was 99.5%; in test [3] (SRSF2 genotype: SRSF2 P95H/wt) it was 108%; in test [3] (SRSF2 genotype: SRSF2 wt/wt), 106%. Besides, the cell viability in test [4] (SRSF2 genotype: P95H/wt) turned out to be 112%; in test [4] (SRSF2 genotype: wt/wt) it was 120%.
For the compound `CN(C)CCC=C1c2ccccc2C(C)(C)c2ccccc21` [Melitracen hydrochloride], the cell viability was 68.2% and 69.9% in test [1] (SRSF2 genotype: SRSF2 P95H/wt); 82.3% in test [1] (SRSF2 genotype: SRSF2 wt/wt); 62.9% in test [2] (SRSF2 genotype: SRSF2 P95H/wt); 69.7% in test [2] (SRSF2 genotype: SRSF2 wt/wt); 63.8% in test [3] (SRSF2 genotype: SRSF2 P95H/wt); 77.6% in test [3] (SRSF2 genotype: SRSF2 wt/wt). The cell viability came out at 61.3% in test [4] (SRSF2 genotype: P95H/wt) and 65.3% in test [4] (SRSF2 genotype: wt/wt).
`Cc1nc(Nc2ncc(C(=O)Nc3cc(NC(=O)c4cccc(C(F)(F)F)c4)ccc3C)s2)cc(N2CCN(CCO)CC2)n1`: the cell viability in test [1] (SRSF2 genotype: SRSF2 P95H/wt) is 11.4% and 16%; in test [1] (SRSF2 genotype: SRSF2 wt/wt), 20.1%; in test [2] (SRSF2 genotype: SRSF2 P95H/wt), 50%; in test [2] (SRSF2 genotype: SRSF2 wt/wt) it was 63%; in test [3] (SRSF2 genotype: SRSF2 P95H/wt) it was 12.2%; in test [3] (SRSF2 genotype: SRSF2 wt/wt) it was 13.8%. The cell viability in test [4] (SRSF2 genotype: P95H/wt) was found to be 55.5%; in test [4] (SRSF2 genotype: wt/wt) it was 57.3%.
As to `Cc1ccc(-n2nc(C(C)(C)C)cc2NC(=O)Nc2ccc(OCCN3CCOCC3)c3ccccc23)cc1` [BIRB 796 (Doramapimod)], the cell viability in test [1] (SRSF2 genotype: SRSF2 P95H/wt) was 80.2% and 83.8%; in test [1] (SRSF2 genotype: SRSF2 wt/wt) it was 92.3%; in test [2] (SRSF2 genotype: SRSF2 P95H/wt), 81.8%; in test [2] (SRSF2 genotype: SRSF2 wt/wt) it was 104%; in test [3] (SRSF2 genotype: SRSF2 P95H/wt) it was 81.4%; in test [3] (SRSF2 genotype: SRSF2 wt/wt), 88.1%. Besides, the cell viability in test [4] (SRSF2 genotype: P95H/wt) stood at 93.7%; in test [4] (SRSF2 genotype: wt/wt), 101%.

The values above are taken from the supplement of paper PMC10981050.
